Six1-Eya2 blk: inhibitors of human Six1/Eya2 interaction; activity change, % (concentration not given with the values); Q15475+O00167; AlphaScreen GST-Six1/His-Eya2 binding, biochemical; stronger effect = lower value; 360,000 compounds, 0.56% hits; in the data active means activity change below about -65%; inconclusive means mostly about -30% to -63%
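AlphaScreen with GST-Six1 and His-Eya2 (5X mix: 250 nM and 500 nM), glutathione donor and nickel acceptor beads; buffer 50 mM Tris pH 8.0, 300 mM NaCl, 1 mM TCEP; 1 h at 37 C in the dark.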
TDP1 inh: inhibitors of human tyrosyl-DNA phosphodiesterase TDP1; Q9NUW8; recombinant TDP1, AlphaScreen DNA substrate cleavage; Potency, µM (top dose mostly 130 µM), inactives show at the highest dose activity change, negative = inhibition, hits mostly inhibitors; 350,000 compounds, 0.28% hits; AID 485290; further: potency means the concentration at half of the fitted maximal effect; nearly all actives have a fitted effect of over 40% in size
Target sequence (Q9NUW8 whole entry, looked up): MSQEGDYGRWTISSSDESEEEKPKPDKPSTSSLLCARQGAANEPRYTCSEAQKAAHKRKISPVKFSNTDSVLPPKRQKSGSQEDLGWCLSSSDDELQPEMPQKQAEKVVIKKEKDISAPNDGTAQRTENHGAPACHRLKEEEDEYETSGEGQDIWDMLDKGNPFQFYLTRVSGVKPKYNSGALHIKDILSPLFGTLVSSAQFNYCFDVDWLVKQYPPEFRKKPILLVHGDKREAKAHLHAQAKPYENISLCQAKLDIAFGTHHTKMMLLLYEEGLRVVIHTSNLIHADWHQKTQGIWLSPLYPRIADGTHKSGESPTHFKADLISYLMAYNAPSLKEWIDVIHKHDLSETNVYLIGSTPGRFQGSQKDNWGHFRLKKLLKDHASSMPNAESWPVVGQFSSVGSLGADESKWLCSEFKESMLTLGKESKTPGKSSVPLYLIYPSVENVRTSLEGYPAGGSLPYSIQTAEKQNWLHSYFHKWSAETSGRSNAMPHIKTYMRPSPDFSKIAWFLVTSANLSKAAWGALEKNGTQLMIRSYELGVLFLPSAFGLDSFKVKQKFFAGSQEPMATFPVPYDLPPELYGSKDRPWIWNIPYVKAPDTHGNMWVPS
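Signal: AlphaScreen proximity between streptavidin donor and anti-FITC acceptor beads on intact substrate. Reaction: Tdp1 1 nM, substrate 15 nM final, 5 min RT after 15 min compound preincubation.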
IL-1B inflam inh: inflammasome signaling inhibition, IL-1 beta readout; THP-1 LPS/ATP IL-1B secretion, AlphaLISA, 16 h; stronger effect = lower value; AID 743279; 360,000 compounds, 4.7% hits; activity change, % at 57.5 µM; in the data active means activity change below about -50%; inconclusive means mostly about -30% to -49%
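THP-1 cells pretreated 1 hr with compounds (up to 57.5 uM final), then stimulated with LPS (250 ng/mL final) plus ATP (1.25 mM final); secreted IL-1B measured by AlphaLISA after 16 hr, decreased signal indicating inhibition.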
TDP1 cell CPT: growth inhibition of DT40 Tdp1-/-;hTDP1 cells with camptothecin (screen for TDP1 inhibitors); Potency, µM (titrated, usually from 46.2 µM), for inactives: at the highest dose activity change, negative = growth inhibition, usual class: inhibitors; 420,000 compounds, 12% hits; chicken DT40 Tdp1-/-;hTDP1 cells + 20 nM CPT, ATP luminescence, 48 h; further: potency means the concentration at half of the fitted maximal effect; nearly all actives have a fitted effect of over 55% in size
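Chicken DT40 Tdp1-/- cells stably complemented with human TDP1 were seeded at 400 cells/well in medium containing 20 nM camptothecin, exposed to pin-transferred compounds, and grown at 37 °C for at least 48 hr. Viability was read as ATP luminescence.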
CtBP-E1A inh: CtBP/E1A binding inhibition; AlphaScreen GST-E1A/His-CtBP binding, 1536-well; stronger effect = lower value; activity change, % (concentration not given with the values); 340,000 compounds, 0.49% hits; in the data active means activity change below about -65%; inconclusive means mostly about -30% to -63%
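In 5 uL wells, 23 nL compound meets equimolar GST-E1A and His-CtBP (5X stock 125 nM each) for 2 h, 37 °C. Beads (5X, 50 ug/mL) then 1 h, 37 °C, dark.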
TDP1 cell noCPT: qHTS for Inhibitors of human tyrosyl-DNA phosphodiesterase 1 (TDP1): qHTS in cells in absence of CPT; AID 686978, 2013; 420,000 compounds, 15% hits; DT40 Tdp1-/- hTDP1 cells, no CPT, ATP luminescence, 48 h; Potency, µM (highest dose often 46.2 µM), without a hit: at the highest dose activity change, negative = growth inhibition, actives largely listed as inhibitors; further: potency means the concentration at half of the fitted maximal effect; nearly all actives have a fitted effect of over 55% in size
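Readout: luminescence from CellTiter-Glo after 30 min in the dark at RT. Cells: DT40 Tdp1-/- with stable hTDP1, 400/well. Exposure: compounds alone, ≥48 hr, 37 °C.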
* marks the source's active call; other numbers are inactive results; ? = inconclusive; · = not tested or not shown; ! = a repeat was not active; [ ] = another dose, or the depositor's remark. Only some compounds are listed: those with a hit (about 18% of all), similar ones and a draw of the others. Unless noted, the call rests on the fitted dose curve; in most records, active means well fitted curve in the direction sought with a large enough effect; inconclusive means small, poorly fitted or top-dose-only effect, or another doubt; inactive means no such curve, though single readings can be large; an effect the other way counts as inactive or inconclusive. On the % scale 0 is the no-effect control and ±100 the full control effect.

SMILES	Six1-Eya2 blk	TDP1 inh	IL-1B inflam inh	TDP1 cell CPT	CtBP-E1A inh	TDP1 cell noCPT
OC(c1ccccc1)c1nc(-c2csc3ccccc23)cs1 (stereo not drawn)	-2	·	69	?	1	-2%
CC1=CC(=O)C(C(C)C)=C/C1=C(\c1cc(C(C)C)c(OP(=O)(O)O)cc1C)c1ccccc1C(=O)O	-6	·	25	?	2	21µM*
Cc1csc(NC(=O)C2CCN(S(=O)(=O)c3cccs3)CC2)n1	4	3%	-20	?	-5	-4%
CCOc1ccc(OCCC(=O)OCC(=O)NC2CC2)cc1	2	·	22	11%	6	7%
Cc1cccc(C(=O)NNC(=O)c2ccc(Br)cc2)c1	-1	1%	-12	-9%	-9	-19%
COc1ccc(C2CC(=O)c3c([nH]c(C(=O)OCCOc4ccccc4)c3C)C2)cc1OC (stereo not drawn)	·	8%	·	?	·	?
COC(=O)C(C)Sc1nnc(Cc2cc(=O)[nH]c(=O)[nH]2)n1-c1cc(C)ccc1C (stereo not drawn)	1	0%	26	6%	6	7%
Oc1ccc(/C=N/n2cnn(Cc3ccccc3Cl)c2=S)c(O)c1	1	2%	16	?	-2	-5%
COc1ccc(NC(=O)C2CCCN(C(=O)c3cnn(-c4ccc(F)cc4)c3-n3cccc3)C2)cc1 (stereo not drawn)	·	6%	·	·	·	·
CC1(C)Oc2ccc3ccc(=O)oc3c2C[C@H]1O[C@@H]1O[C@H](CO)[C@@H](O)[C@H](O)[C@H]1O	2	0%	59	-12%	0	2%
COc1cc(C(=O)OCC(=O)Nc2cc(S(=O)(=O)N3CCOCC3)ccc2C)ccc1OCC(C)C	-5	·	9	-11%	-1	?
CC(=O)SC1CC2=CC(=O)CCC2(C)C2CCC3(C)C(CCC34CCC(=O)O4)C12 (stereo not drawn)	-4	-3%	?	?	5	?
N=NC(=O)c1ccccc1Nc1c(O)[nH]c2ccccc12	-19	·	-1	21µM*	1	?
CSc1nc(N)n2nc(C)cc2n1	-89*	·	0	5%	-92*	6%
Cc1ccc(NC(=O)CN2CCc3cc4c(cc3C2C)OCCCO4)cc1 (stereo not drawn)	-4	2%	?	?	-13	?
Cc1cc(C)c([N+](=O)[O-])cc1NC(=O)CCS(=O)(=O)c1ccccc1	-1	0%	0	-26%	·	-17%
C[C@]12C(=O)N(c3ccc(Cl)cc3)C(=O)N1[C@@H]1c3ccccc3OC[C@@H]1[C@H]2c1ccccc1	-7	·	-2	?	-23	23µM*
Cc1ccc(C2CC(c3ccccc3Cl)n3nc(N)nc3N2)cc1 (stereo not drawn)	-1	5%	?	21µM*	0	?
CN(C)CCNc1ccc2nnn3c4ccc(O)cc4c(=O)c1c23	-77*	·	-53*	0.18µM*	0	0.18µM*
CCCn1c(NC(=O)c2ccc(C)cc2)nc2ccccc21	-6	9%	0	?	7	26µM*
O=C(/C(Br)=C/Nc1cc(Cl)ccc1Cl)C(F)(F)F	-2	5%	0	21µM*	1	15µM*
CCn1cc(CN2CCC(n3nccc3NC(=O)c3ccc4c(c3)OCO4)CC2)c(C)n1	3	1.8µM*	-1	-10%	5	-8%
CC(C)CC1OC(=O)C2=CCCCC21 (stereo not drawn)	·	11%	·	·	·	·
CCN(CC(=O)Nc1ccccc1SC)Cc1nc2ccccc2c(=O)[nH]1	4	4%	66	0.65µM*	-2	2.1µM*

High-throughput results from PubChem BioAssay.
